Measurements reported in PubChem BioAssay AID624331 (National Center for Advancing Translational Sciences (NCATS), 2012).
Results filed as inconclusive are left out. Entries that show only a call come without a potency. Active and inactive are the calls of the source. Calls follow the shape of the dose curve; as a rule, active = well fitted activation curve with a large enough effect; inconclusive = small, poorly fitted or top-dose-only effect; inactive = no such curve, though single readings can be large or run the other way.

Experiment: qHTS assay for re-activators of p53 using a Luc reporter: Hit Validation with no p53 Expressed
Settings: p53-null cells, luciferase reporter counter-screen; series mostly up to 46.1 µM
Summary of the method: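 Counter-screen of primary hits in a cell line not transfected with p53, in Opti-MEM with 10% FBS; compounds at several concentrations (10 mM stock, 1:5; top 46.1 µM in well), 24 h at 37 deg C, 5% CO2. Luminescence read after 10 min with Amplite reagent.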
Potency is read from the fitted curve at half-maximal effect.

SMILES | Potency
COc1ccccc1OCCn1nnc2ccccc21 | inactive
O=[N+]([O-])c1ccc(/C=N/NC(=S)Nc2ccccc2F)o1 | inactive
O=C(NCCCc1ccccc1)c1cc(COc2c(F)cccc2F)on1 | inactive
Cc1cc(C)c2nc(NNC(=O)c3ccc(S(=O)(=O)N4CCc5ccccc5C4)cc3)sc2c1 | inactive
Cc1cc(NC(=O)c2ccc3c(c2)OCCO3)no1 | inactive
Cc1cccnc1NC(=O)c1ccc([N+](=O)[O-])o1 | inactive
ON=C1c2cc(OCCN3CCCCC3)ccc2-c2ccc(OCCN3CCCCC3)cc21 | inactive
COC(=O)c1ccc(/C=C/c2ccc3cccc(OC(C)=O)c3n2)cc1 | inactive
O=C(Nc1nnc(-c2cccs2)o1)c1cccc(C(F)(F)F)c1 | inactive
COc1cccc(NC(=O)CSC2=C(C#N)C(c3ccco3)C3=C(CCCC3=O)N2)c1 (stereo not given) | inactive
COc1ccc2oc(C(=O)Nc3nc(C)cs3)c(C)c2c1 | inactive
O=C(N/N=C/c1cccs1)c1n[nH]c2c1CCC2 | inactive
Cc1cccc(Nc2nc(N3CCOCC3)nc(N3CCOCC3)n2)c1 | inactive
COc1ccc(N2CCN(CCCNC(=O)C3(S(=O)(=O)c4ccc(Cl)cc4)CC3)CC2)cc1 | inactive
Cc1cc(C)cc(NC(=O)c2sc3nc(C)cc(C)c3c2N)c1 | inactive
Cc1cs/c(=N/C(=S)Nc2ccccc2)n1C | 1300 nM (active)
CN(C)/C=N/c1cnc(C(=O)c2ccc(Cl)cc2)n1C | inactive
Cc1noc(C)c1C(=O)Nc1nc(-c2ccc(F)cc2)cs1 | inactive
Cc1cc(C(F)(F)F)c(C#N)c(SCC(=O)Nc2nc3ccccc3s2)n1 | 116 nM (active)
CCc1ccc(NC(=O)c2cnn3ccccc23)cc1 | inactive

SMILES | Potency
COc1cccc(/C=N/NC(=O)CCc2n[nH]c(=O)[nH]c2=O)c1O | inactive
Cc1cc(C(=O)CSc2nnc(N)s2)c(C)n1Cc1cccs1 | inactive
COc1cc(C(=S)N2CCOCC2)ccc1OC(=O)c1ccccc1C | inactive
COc1ccc(NC(=S)NC(=NS(=O)(=O)c2ccc(Cl)cc2)c2ccccc2)cc1 | inactive
Cc1nc(NCCc2ccccc2)c2nnn(Cc3ccccc3Cl)c2n1 | inactive
c1ccc(-c2cc3cc4c(cc3cn2)OCO4)cc1 | inactive
COc1cc(NC(=O)CN2C(=O)COc3ccc(S(=O)(=O)N4CCCC4)cc32)cc(OC)c1 | inactive
O=C(Nc1ccccc1Br)c1ccc(OC(=S)N2CCOCC2)cc1 | inactive
N#C/C(Cn1c[n+](NC(=O)Nc2ccccc2)cn1)=N/O | inactive
Cc1cccc(NC(=O)c2ccccn2)c1C | inactive
C=CCOc1c(OC)cc(/C=N/Nc2cccc(C(=O)O)c2)c(Br)c1Br | inactive
COc1ccc2oc(C(=O)OCC(=O)NCCN3C(=O)CSC3=O)c(C)c2c1 | inactive
Cc1ccccc1C(=O)Nc1ccc(Br)cn1 | inactive
Cc1sc(NC(=O)c2ccc(Cl)s2)c(C(N)=O)c1C | inactive
Cc1ccc(CNc2cc(C(=O)O)ccc2Cl)s1 | inactive
CCOc1ccc(OCc2cccc(C(=O)N3CCCC3)c2)cc1 | inactive
CC(C)(C)c1ccc(S(=O)(=O)N2CCSC2)cc1 | inactive
COc1cc(NC(=O)CSCc2ccc(Cl)cc2)c(C(=O)O)cc1OC | inactive
CN=c1scc(-c2cccs2)n1/N=C/c1ccc(O)c(O)c1O | inactive
CC1C(=O)CCN(C(C)(C)C)C1C (stereo not given) | inactive
